Screening data deposited in PubChem BioAssay by National Center for Advancing Translational Sciences (NCATS).
Sampled rows, rich in hits. Any-hit rate of the full collection: about 0.86%.
GLS inhibitor – inhibitors of human glutaminase (GLS). GLS enzymatic activity, qHTS titration. Potency, µM (series often up to 45.5 µM), hits mostly inhibitors. 0.21% of 410,000 active
Target sequence (O94925 whole entry, looked up): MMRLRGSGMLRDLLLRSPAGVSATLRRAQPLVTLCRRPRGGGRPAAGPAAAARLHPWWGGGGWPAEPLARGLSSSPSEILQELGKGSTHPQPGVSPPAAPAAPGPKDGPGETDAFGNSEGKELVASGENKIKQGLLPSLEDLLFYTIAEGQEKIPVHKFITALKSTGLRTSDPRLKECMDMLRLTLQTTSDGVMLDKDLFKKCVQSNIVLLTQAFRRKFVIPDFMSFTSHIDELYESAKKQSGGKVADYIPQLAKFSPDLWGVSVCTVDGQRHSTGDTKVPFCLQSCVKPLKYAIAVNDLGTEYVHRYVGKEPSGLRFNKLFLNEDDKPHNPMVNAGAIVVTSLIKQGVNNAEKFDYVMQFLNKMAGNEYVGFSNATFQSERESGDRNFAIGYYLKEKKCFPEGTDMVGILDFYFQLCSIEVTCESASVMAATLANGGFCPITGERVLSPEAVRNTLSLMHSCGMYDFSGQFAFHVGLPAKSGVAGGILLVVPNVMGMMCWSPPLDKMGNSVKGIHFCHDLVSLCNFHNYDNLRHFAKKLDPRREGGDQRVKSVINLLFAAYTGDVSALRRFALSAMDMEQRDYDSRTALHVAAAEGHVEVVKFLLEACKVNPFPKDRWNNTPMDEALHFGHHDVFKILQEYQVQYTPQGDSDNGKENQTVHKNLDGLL
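Compounds were pin-transferred onto hKGA, after which L-glutamine (1 mM solution) and a detection mix of glutamate oxidase, HRP and Amplex Red were added. Initial and 30 min RT fluorescence reads were collected.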
BLM helicase inh – inhibitors of human Bloom syndrome helicase BLM; Potency, µM (titrated, usually from 56.1 µM), usual class: inhibitors; 0.2% of 350,000 active; recombinant BLM DNA unwinding, fluorescence dequenching; P54132; AID 2528; note: nearly all actives have a fitted effect of over 35% in size
APE1 inh – blocks human APE1 abasic DNA cleavage; P27695; recombinant APE1, TAMRA/BHQ-2 abasic DNA cleavage fluorescence; Potency, µM (doses to about 65.8 µM), actives largely listed as inhibitors; 0.35% of 350,000 active; AID 2517; note: nearly all actives have a fitted effect of over 55% in size
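APE1 at 0.75 nM preincubated 15 min at room temperature with compound. Reaction then started with 50 nM double-stranded THF-abasic substrate labelled with TAMRA/BHQ-2, and 525/598 nm fluorescence read kinetically. Activity taken as third-minus-first read difference, normalized to DMSO and NSC13755 controls.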
FEN1 inh – human FEN1 inhibition; Potency, µM (series often up to 114 µM), actives largely listed as inhibitors; Recombinant FEN1 flap cleavage, fluorescence, 15 min; P39748; 0.35% of 390,000 active; AID 588795; note: nearly all actives have a fitted effect of over 65% in size
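Steps: FEN1 (10 nM) dispensed; compound added by pin tool; 15 min at room temperature; substrate added to 50 nM final; reads at 0 min and 15 min; data normalized and fitted (four-parameter Hill).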
RECQ1 helicase – inhibitors of human RECQ1 DNA helicase; Potency, µM (titrated, usually from 57.3 µM), most hits filed as inhibitors; 0.54% of 240,000 active; RECQ1 DNA unwinding, red fluorescence kinetic read; P46063; note: nearly all actives have a fitted effect of over 30% in size
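50 nM RECQ1T1 preincubated 15 min with compound in Tris pH 8.0 buffer with MgCl2, DTT, Tween-20 and 2.5 ug/ml poly(dI-dC); started with 200 nM TAMRA/BHQ-2 forked duplex and 2 mM ATP. Unwinding read as fluorescence (525/598 nm), two reads 2 h apart.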
PGK inhibitor – inhibitors of T. brucei phosphoglycerate kinase; PGK/GAPDH coupled, Kinase-Glo luminescence, 60 min; AID 602233; Potency, µM (top dose mostly 57.5 µM), usual class: inhibitors; P07378; 0.043% of 380,000 active; note: nearly all actives have a fitted effect of over 60% in size
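Recombinant glycosomal PGK reaction used 1,3-bisphosphoglycerate generated in-well by GAPDH (100nM final) in 100mM TEA pH 7.6, 5mM MgCl2, 0.01% Tween-20. After 60 minutes at room temperature, ATP was read by Kinase-Glo Plus luminescence end-point.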
Hits are given with their value; – = inactive; ? = inconclusive; · = no result shown; ! = not active in a repeat. Calls come from the whole dose curve; as a rule, active = well fitted curve in the direction sought with a large enough effect; inconclusive = small, poorly fitted or top-dose-only effect, or another doubt; inactive = no such curve, though single readings can be large; an effect the other way counts as inactive or inconclusive.

SMILES	GLS inhibitor	BLM helicase inh	APE1 inh	FEN1 inh	RECQ1 helicase	PGK inhibitor
CCc1ccc2c(c1)C(NC(C)=O)C(=O)N2CCN1CCOCC1 (stereo unspecified)	5µM	–	–	?	·	?
CCC(c1ccccc1)C(CC)c1cc(O)c(O)c(O)c1 (stereo unspecified)	11µM	·	·	–	·	–
Nc1nc2c(c(=O)[nH]1)N(C=O)C(CNc1ccc(C(=O)N[C@@H](CCC(=O)O)C(=O)O)cc1)CN2 (stereo partly specified)	·	·	–	·	·	·
Cc1ccccc1N1C(=O)CC(N(O)c2ccccc2)C1=O (stereo unspecified)	–	–	–	–	–	–
CC(NC(=O)CCCC1=NS(=O)(=O)c2ccccc2N1)c1ccccc1 (stereo unspecified)	–	–	·	–	·	–
Nc1cc(C(=O)O)c(O)c(S(=O)(=O)O)c1	·	·	28.2µM	·	–	·
COc1ccccc1CNC(=O)c1oc2ccc3c(c2c1C)C(=O)CC(C)(C)O3	–	–	·	–	·	·
COc1cc(Cl)c(NC(=O)c2cc3ccccn3n2)c(OC)c1	–	–	·	–	·	–
c1cnc2[nH]ccc2c1	·	·	·	–	·	·
O=c1cc(-c2ccc(O)c(O)c2)oc2cc(OC3OC(CO)C(O)C(O)C3O)cc(O)c12 (stereo unspecified)	·	–	?	·	20µM	·
CCCCCCCCCC[n+]1ccc(/C=C/c2ccc(N(C)C)cc2)c2ccccc21	·	·	·	79µM	·	·
CCc1ccccc1NC(=O)c1cnc2sc(N3CCOCC3)nn2c1=O	–	–	·	–	·	–
O=C(NCCc1ccc(Cl)cc1)c1ccc(CS(=O)(=O)Cc2ccccc2F)o1	–	–	·	–	·	–
N#Cc1c(SCC(=O)Nc2cccc(C(F)(F)F)c2)sc2c(O)cc(=O)[nH]c12	–	–	–	25.1µM	·	?
O=C(Oc1cccc(/C=N/Nc2nc(Nc3ccccc3)nc(N3CCOCC3)n2)c1)c1ccco1	–	–	–	–	22.4µM	–
CC1=NN(c2ccc(C(=O)O)cc2)C(=O)/C1=C\c1ccc(OC(=O)c2cccs2)cc1	?	–	?	50µM	–	–
COC(=O)C1=CO[C@@H](C)[C@@H]2CN3CCc4c([nH]c5ccccc45)[C@@H]3C[C@H]12	·	–	–	·	–	·
CCN(CC)/[N+]([O-])=N/OCOC(=O)c1ccccc1OC(C)=O	·	·	·	–	·	·
Cc1ccc(/C=C/C(=O)Nc2nc3ccccc3[nH]2)cc1	–	–	–	–	–	–
Cn1cnc2c1c(=O)n(Cc1ccc(F)cc1Cl)c(=O)n2C	8.9µM	–	–	–	–	–
CC1=NN(c2cccc(C(=O)O)c2)C(=O)/C1=C\C=C/c1ccccc1	15.8µM	–	–	79.4µM	–	–
Oc1ccccc1N1CCN(c2ccc3ccccc3n2)CC1	10µM	–	–	–	·	–
CCc1ccc(NCc2cc3cc(OC)c(OC)cc3n(CC(=O)Nc3cc(C)ccc3C)c2=O)cc1	11µM	–	·	–	·	–
Cc1ccc2[nH]c(C)c(/C=C/c3cc[n+](C)cc3)c2c1	–	–	–	?	·	–
CN(C)c1ccc(/C=C2\C=Cc3ccccc32)cc1N	·	·	·	–	·	·
SMILES	GLS inhibitor	BLM helicase inh	APE1 inh	FEN1 inh	RECQ1 helicase	PGK inhibitor
O=C(O)CC1Sc2ccccc2NC1=O (stereo unspecified)	–	–	–	–	–	–
Cn1c2ccccc2c2cc(/C=N/NC(=O)c3cc(O)ccc3O)ccc21	–	–	–	56µM	·	–
Cc1nc2cc(-c3ccccc3)sc2c(=O)n1N	–	–	–	–	–	10µM
O=C(Nc1ccc(/C=C/c2ccc(NC(=O)c3cc(S(=O)(=O)O)c4cccnc4c3O)cc2S(=O)(=O)O)c(S(=O)(=O)O)c1)c1cc(S(=O)(=O)O)c2cccnc2c1O	–	·	·	·	·	·
COc1ccc(S(=O)(=O)NCC(c2ccco2)S(=O)(=O)c2ccc(C)cc2)cc1C (stereo unspecified)	–	–	·	–	·	–
COc1ccc(CN(CCC(c2ccc(F)cc2)C2CCOC(C)(C)C2)C(=O)c2ccco2)cc1 (stereo unspecified)	–	–	–	–	25µM	–
